Experimental data: the supplement of paper PMC6411743
± gives the standard deviation of the averaged measurements. Targets with the largest changes are over-represented here; the source holds about 5,400 in all.

UniProt Q99707, sequence (Q99707 whole entry): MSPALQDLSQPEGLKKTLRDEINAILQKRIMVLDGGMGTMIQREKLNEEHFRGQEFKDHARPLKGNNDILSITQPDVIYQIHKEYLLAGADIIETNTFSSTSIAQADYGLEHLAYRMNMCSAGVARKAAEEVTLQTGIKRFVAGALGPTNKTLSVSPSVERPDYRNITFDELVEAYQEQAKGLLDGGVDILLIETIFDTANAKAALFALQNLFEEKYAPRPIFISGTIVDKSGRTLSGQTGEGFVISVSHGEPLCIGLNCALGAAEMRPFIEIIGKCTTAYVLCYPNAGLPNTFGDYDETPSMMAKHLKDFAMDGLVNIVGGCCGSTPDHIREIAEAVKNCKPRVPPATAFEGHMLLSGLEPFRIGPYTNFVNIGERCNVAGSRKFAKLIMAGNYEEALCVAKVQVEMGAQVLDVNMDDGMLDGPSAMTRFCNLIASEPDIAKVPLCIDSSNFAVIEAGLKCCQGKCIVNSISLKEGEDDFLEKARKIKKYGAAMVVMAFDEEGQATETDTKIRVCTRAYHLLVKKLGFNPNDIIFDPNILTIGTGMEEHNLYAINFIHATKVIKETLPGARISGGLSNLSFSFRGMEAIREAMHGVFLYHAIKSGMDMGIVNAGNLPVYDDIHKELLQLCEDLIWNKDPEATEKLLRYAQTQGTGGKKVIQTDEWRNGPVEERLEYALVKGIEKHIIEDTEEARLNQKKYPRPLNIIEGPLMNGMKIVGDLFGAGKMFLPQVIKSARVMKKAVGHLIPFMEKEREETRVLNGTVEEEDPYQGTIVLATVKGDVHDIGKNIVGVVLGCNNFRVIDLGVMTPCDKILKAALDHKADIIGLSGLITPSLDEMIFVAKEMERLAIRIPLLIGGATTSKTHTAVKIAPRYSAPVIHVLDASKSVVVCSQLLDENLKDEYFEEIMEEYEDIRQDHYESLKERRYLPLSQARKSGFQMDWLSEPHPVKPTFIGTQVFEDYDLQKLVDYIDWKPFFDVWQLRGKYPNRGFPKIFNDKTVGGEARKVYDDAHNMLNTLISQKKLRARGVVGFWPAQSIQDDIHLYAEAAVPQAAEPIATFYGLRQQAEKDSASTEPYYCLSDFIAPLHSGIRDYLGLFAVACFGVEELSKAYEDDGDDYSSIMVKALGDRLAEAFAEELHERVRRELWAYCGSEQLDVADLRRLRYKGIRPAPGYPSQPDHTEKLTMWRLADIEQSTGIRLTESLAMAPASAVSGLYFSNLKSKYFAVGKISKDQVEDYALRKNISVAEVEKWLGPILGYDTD
UniProt Q9Y696, sequence (Q9Y696 whole entry): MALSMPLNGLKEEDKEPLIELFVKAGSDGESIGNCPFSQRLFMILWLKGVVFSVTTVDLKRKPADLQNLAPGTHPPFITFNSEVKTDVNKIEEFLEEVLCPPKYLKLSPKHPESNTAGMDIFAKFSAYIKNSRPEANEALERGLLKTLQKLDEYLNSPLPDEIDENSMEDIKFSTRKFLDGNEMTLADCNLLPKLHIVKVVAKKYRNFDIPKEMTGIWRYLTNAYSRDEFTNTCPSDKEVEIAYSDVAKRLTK
UniProt Q9H832, sequence (Q9H832 whole entry): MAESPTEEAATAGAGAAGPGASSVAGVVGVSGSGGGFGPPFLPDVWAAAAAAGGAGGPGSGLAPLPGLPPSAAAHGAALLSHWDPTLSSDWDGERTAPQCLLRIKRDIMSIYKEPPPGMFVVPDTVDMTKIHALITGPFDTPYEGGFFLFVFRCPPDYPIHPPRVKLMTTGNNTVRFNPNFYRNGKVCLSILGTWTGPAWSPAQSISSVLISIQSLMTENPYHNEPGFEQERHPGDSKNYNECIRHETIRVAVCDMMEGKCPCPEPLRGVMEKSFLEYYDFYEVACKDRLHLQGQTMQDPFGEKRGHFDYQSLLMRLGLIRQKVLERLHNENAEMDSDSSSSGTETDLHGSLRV
UniProt Q03519, sequence (Q03519 whole entry, one chain of several): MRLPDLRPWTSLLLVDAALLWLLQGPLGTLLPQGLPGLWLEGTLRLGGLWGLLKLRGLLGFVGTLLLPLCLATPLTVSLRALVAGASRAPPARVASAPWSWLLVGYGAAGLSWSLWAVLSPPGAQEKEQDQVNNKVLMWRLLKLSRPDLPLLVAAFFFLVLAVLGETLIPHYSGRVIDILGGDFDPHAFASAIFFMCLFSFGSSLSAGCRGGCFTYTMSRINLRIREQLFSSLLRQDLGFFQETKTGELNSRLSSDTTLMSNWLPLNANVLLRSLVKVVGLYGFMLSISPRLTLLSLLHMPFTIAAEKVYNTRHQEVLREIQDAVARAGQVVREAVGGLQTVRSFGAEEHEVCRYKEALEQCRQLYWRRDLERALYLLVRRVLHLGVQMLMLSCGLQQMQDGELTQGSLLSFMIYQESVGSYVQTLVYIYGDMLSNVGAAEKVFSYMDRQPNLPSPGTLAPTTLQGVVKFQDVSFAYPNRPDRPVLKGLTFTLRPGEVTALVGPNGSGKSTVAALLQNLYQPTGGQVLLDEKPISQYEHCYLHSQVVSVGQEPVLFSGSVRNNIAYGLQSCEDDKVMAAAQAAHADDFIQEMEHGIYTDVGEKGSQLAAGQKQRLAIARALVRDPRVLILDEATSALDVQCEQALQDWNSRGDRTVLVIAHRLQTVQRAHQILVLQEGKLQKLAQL
UniProt Q9NPD3, sequence (Q9NPD3 whole entry): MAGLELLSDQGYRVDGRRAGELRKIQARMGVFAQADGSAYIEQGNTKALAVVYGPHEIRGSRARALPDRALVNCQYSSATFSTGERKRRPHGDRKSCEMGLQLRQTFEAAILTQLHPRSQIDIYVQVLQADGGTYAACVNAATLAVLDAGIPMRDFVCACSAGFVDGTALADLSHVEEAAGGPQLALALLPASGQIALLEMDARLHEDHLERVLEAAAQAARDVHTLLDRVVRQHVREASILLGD
UniProt Q969P0, sequence (Q969P0 whole entry): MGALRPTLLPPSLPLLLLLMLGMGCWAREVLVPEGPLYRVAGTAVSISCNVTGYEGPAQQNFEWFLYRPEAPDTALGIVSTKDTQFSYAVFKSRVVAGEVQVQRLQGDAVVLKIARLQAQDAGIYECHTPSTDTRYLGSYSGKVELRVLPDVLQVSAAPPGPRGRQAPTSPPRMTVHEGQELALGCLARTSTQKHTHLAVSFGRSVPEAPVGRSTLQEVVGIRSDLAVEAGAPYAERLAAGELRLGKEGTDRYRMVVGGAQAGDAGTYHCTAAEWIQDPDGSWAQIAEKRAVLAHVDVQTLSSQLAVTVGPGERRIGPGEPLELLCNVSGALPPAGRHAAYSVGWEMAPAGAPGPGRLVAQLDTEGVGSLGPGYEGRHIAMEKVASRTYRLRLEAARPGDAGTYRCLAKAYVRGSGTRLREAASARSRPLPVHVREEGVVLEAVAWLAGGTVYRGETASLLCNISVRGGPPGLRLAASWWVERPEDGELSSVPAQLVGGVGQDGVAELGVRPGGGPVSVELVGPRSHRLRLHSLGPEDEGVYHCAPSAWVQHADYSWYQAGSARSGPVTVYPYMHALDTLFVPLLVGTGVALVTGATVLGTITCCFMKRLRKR
UniProt Q9Y3E2, sequence (Q9Y3E2 whole entry): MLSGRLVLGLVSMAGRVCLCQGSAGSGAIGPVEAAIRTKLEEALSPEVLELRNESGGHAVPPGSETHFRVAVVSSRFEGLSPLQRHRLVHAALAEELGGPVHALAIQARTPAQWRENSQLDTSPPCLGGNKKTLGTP
UniProt Q9Y3L3, sequence (Q9Y3L3 whole entry): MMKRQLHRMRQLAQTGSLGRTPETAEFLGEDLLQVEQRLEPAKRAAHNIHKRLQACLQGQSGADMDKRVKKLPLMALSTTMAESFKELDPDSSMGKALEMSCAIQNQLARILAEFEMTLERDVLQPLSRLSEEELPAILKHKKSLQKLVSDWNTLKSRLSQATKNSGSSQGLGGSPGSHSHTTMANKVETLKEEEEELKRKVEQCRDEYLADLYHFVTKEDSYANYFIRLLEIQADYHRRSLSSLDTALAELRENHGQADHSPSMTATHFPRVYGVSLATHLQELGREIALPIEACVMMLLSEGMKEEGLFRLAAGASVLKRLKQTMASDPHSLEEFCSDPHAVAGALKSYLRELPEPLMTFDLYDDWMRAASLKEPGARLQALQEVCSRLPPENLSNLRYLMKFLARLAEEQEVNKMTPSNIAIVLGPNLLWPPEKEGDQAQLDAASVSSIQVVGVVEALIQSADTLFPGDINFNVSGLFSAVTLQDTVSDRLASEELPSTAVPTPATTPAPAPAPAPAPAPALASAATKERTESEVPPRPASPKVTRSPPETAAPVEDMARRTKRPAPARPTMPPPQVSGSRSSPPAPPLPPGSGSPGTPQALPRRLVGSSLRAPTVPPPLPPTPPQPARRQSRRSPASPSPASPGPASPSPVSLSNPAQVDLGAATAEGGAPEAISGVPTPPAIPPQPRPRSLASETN
UniProt Q96B97, sequence (Q96B97 whole entry): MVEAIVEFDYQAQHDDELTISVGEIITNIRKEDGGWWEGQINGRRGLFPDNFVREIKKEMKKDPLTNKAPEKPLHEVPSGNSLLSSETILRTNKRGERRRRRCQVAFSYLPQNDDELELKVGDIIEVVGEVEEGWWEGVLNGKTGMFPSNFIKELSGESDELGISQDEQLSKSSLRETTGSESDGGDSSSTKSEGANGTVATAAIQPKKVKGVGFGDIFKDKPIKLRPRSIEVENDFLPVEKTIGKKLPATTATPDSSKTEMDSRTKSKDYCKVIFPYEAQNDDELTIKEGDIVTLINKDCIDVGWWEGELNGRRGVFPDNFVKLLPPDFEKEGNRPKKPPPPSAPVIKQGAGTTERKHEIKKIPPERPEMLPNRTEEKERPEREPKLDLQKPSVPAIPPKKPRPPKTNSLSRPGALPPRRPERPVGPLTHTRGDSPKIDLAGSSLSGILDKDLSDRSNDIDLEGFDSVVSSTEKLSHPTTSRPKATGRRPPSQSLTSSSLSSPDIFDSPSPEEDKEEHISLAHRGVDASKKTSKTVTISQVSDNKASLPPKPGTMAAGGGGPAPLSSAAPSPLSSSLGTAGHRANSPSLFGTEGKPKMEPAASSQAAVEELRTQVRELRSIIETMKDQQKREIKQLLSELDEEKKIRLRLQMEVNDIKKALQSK

These targets were tested with Nc1nc2c(ncn2[C@@H]2O[C@H](COP(=O)(O)OP(=O)(O)OP(=O)(O)O)[C@@H](O)[C@H]2O)c(=O)[nH]1 [guanosine triphosphate] (assay: NP40-soluble protein abundance relative to vehicle (solubility fold change) (ratio); higher = more soluble protein in presence of GTP). Details: concentration: 2mM.
In short: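 Across three independent experiments, values are fold changes against the detergent-processed vehicle for each replicate, based on vsn-normalised intensities. The samples were Jurkat crude lysate treated with eight concentrations (0.1 to 10 mM) for 10 min at room temperature and then 3 min at 37 °C. Lysate was solubilised with 0.8% NP40 and benzonase, ultracentrifuged, and the supernatant analysed by TMT-labelled LC-MS/MS.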
Work on UniProt Q9UKV8 yielded an NP40-soluble protein abundance of 1.11 ± 0.053.
FBXO28 (UniProt Q9NVF7) was tested, and the NP40-soluble protein abundance was 1.31 ± 0.099.
BOLA1 (UniProt Q9Y3E2) gave an NP40-soluble protein abundance of 0.943 ± 0.028.
UniProt Q969P0|Q969P0-3 was tested, and the NP40-soluble protein abundance was 0.956 ± 0.058.
Work on FAM117A (UniProt Q9C073) yielded an NP40-soluble protein abundance of 1.03 ± 0.024.
Work on X5CMH5 (UniProt Q03519) yielded an NP40-soluble protein abundance of 1.01 ± 0.085.
In the case of UniProt Q9UKZ1, the NP40-soluble protein abundance is reported as 2.81 ± 2.7.
For FAM120C (UniProt Q9NX05), the NP40-soluble protein abundance was 1.09 ± 0.065.
UniProt Q9H0F7|Q9H0F7-2|A0A0J9YXT0 gave an NP40-soluble protein abundance of 0.986 ± 0.12.
Target ZHX3 (UniProt Q9H4I2) has an NP40-soluble protein abundance of 1.01 ± 0.099.
EXOSC4 (UniProt Q9NPD3) was tested, and the NP40-soluble protein abundance was 0.994 ± 0.11.
UniProt Q9NVR5 gave an NP40-soluble protein abundance of 0.885 ± 0.16.
Work on CBX8 (UniProt Q9HC52) yielded an NP40-soluble protein abundance of 1.24 ± 0.14.
In the case of VPS35 (UniProt Q96QK1), the NP40-soluble protein abundance is reported as 0.958 ± 0.13.
XRN2 (UniProt Q9H0D6) was tested, and the NP40-soluble protein abundance was 0.977 ± 0.027.
For UniProt Q9UMX0|Q9UMX0-2, the NP40-soluble protein abundance was 1.02 ± 0.032.
With UniProt Q9Y3L3|Q9Y3L3-2 the NP40-soluble protein abundance was 0.988 ± 0.099.
In the case of UniProt Q9Y6A4, the NP40-soluble protein abundance is reported as 0.968 ± 0.1.
UniProt Q96B97|Q96B97-2 was tested, and the NP40-soluble protein abundance was 0.943 ± 0.13.
UTP18 (UniProt Q9Y5J1) gave an NP40-soluble protein abundance of 1.24 ± 0.091.
Work on UniProt Q9UJ83|Q9UJ83-2|Q9UJ83-3 yielded an NP40-soluble protein abundance of 1.01 ± 0.11.
Work on UniProt Q99707|Q99707-2 yielded an NP40-soluble protein abundance of 1.01 ± 0.033.
UniProt Q9Y333 gave an NP40-soluble protein abundance of 0.939 ± 0.1.
UniProt Q9NW08|Q9NW08-2 gave an NP40-soluble protein abundance of 1.15 ± 0.18.
Work on MTMR6 (UniProt Q9Y217) yielded an NP40-soluble protein abundance of 0.969 ± 0.01.
For CLIC4 (UniProt Q9Y696), the NP40-soluble protein abundance was 0.88 ± 0.1.
Work on UniProt Q9UJX5|Q9UJX5-3|Q9UJX5-2 yielded an NP40-soluble protein abundance of 1.27 ± 0.23.
UniProt Q9C0B5|Q9C0B5-2 was tested, and the NP40-soluble protein abundance was 0.938 ± 0.012.
NOP58 (UniProt Q9Y2X3) gave an NP40-soluble protein abundance of 1.19 ± 0.044.
For UniProt Q9BX67, the NP40-soluble protein abundance was 0.913 ± 0.066.
Work on UniProt Q9NY12|Q9NY12-2 yielded an NP40-soluble protein abundance of 1.34 ± 0.15.
Work on LARS (UniProt Q9P2J5) yielded an NP40-soluble protein abundance of 1.17 ± 0.26.
Work on DDX18 (UniProt Q9NVP1) yielded an NP40-soluble protein abundance of 1.2 ± 0.071.
For ATP6V1D (UniProt Q9Y5K8), the NP40-soluble protein abundance was 1.06 ± 0.022.
For AFG3L2 (UniProt Q9Y4W6), the NP40-soluble protein abundance was 0.969 ± 0.022.
For UniProt Q9H832|Q9H832-2, the NP40-soluble protein abundance was 1.12 ± 0.056.
With UniProt Q9Y2A7|Q9Y2A7-2 the NP40-soluble protein abundance was 0.982 ± 0.015.
In the case of SMARCD1 (UniProt Q96GM5), the NP40-soluble protein abundance is reported as 1.18 ± 0.16.

Same assay, conditions: concentration: 4mM
UniProt Q9UKV8 showed an NP40-soluble protein abundance of 1.1 ± 0.026.
FBXO28 (UniProt Q9NVF7) gave an NP40-soluble protein abundance of 1.39 ± 0.12.
For BOLA1 (UniProt Q9Y3E2), the NP40-soluble protein abundance was 0.908 ± 0.073.
In the case of UniProt Q969P0|Q969P0-3, the NP40-soluble protein abundance is reported as 0.932 ± 0.069.
With FAM117A (UniProt Q9C073) the NP40-soluble protein abundance was 1.1204 ± 7.8e-05.
With X5CMH5 (UniProt Q03519) the NP40-soluble protein abundance was 0.976 ± 0.063.
UniProt Q9UKZ1 gave an NP40-soluble protein abundance of 1.26 ± 0.14.
With FAM120C (UniProt Q9NX05) the NP40-soluble protein abundance was 1.12 ± 0.068.
With UniProt Q9H0F7|Q9H0F7-2|A0A0J9YXT0 the NP40-soluble protein abundance was 0.932 ± 0.065.
Work on ZHX3 (UniProt Q9H4I2) yielded an NP40-soluble protein abundance of 0.967 ± 0.039.
With EXOSC4 (UniProt Q9NPD3) the NP40-soluble protein abundance was 1.12 ± 0.023.
Target UniProt Q9NVR5 has an NP40-soluble protein abundance of 0.866 ± 0.12.
CBX8 (UniProt Q9HC52) gave an NP40-soluble protein abundance of 1.42 ± 0.15.
Target VPS35 (UniProt Q96QK1) has an NP40-soluble protein abundance of 0.929 ± 0.11.
For XRN2 (UniProt Q9H0D6), the NP40-soluble protein abundance was 0.985 ± 0.018.
With UniProt Q9UMX0|Q9UMX0-2 the NP40-soluble protein abundance was 1.012 ± 0.0015.
Work on UniProt Q9Y3L3|Q9Y3L3-2 yielded an NP40-soluble protein abundance of 0.981 ± 0.04.
UniProt Q9Y6A4 was tested, and the NP40-soluble protein abundance was 1.01 ± 0.05.
In the case of UniProt Q96B97|Q96B97-2, the NP40-soluble protein abundance is reported as 0.949 ± 0.1.
Work on UTP18 (UniProt Q9Y5J1) yielded an NP40-soluble protein abundance of 1.37 ± 0.11.
UniProt Q9UJ83|Q9UJ83-2|Q9UJ83-3 gave an NP40-soluble protein abundance of 0.987 ± 0.04.
In the case of UniProt Q99707|Q99707-2, the NP40-soluble protein abundance is reported as 0.973 ± 0.022.
Work on UniProt Q9Y333 yielded an NP40-soluble protein abundance of 0.887 ± 0.12.
UniProt Q9NW08|Q9NW08-2 gave an NP40-soluble protein abundance of 1.19 ± 0.16.
Work on MTMR6 (UniProt Q9Y217) yielded an NP40-soluble protein abundance of 0.93 ± 0.031.
With CLIC4 (UniProt Q9Y696) the NP40-soluble protein abundance was 0.976 ± 0.13.
Target UniProt Q9UJX5|Q9UJX5-3|Q9UJX5-2 has an NP40-soluble protein abundance of 1.25 ± 0.27.
In the case of UniProt Q9C0B5|Q9C0B5-2, the NP40-soluble protein abundance is reported as 0.903 ± 0.018.
NOP58 (UniProt Q9Y2X3) gave an NP40-soluble protein abundance of 1.4 ± 0.066.
UniProt Q9BX67 was tested, and the NP40-soluble protein abundance was 0.905 ± 0.046.
Target UniProt Q9NY12|Q9NY12-2 has an NP40-soluble protein abundance of 1.51 ± 0.24.
LARS (UniProt Q9P2J5) was tested, and the NP40-soluble protein abundance was 1.2 ± 0.26.
DDX18 (UniProt Q9NVP1) was tested, and the NP40-soluble protein abundance was 1.42 ± 0.057.
ATP6V1D (UniProt Q9Y5K8) showed an NP40-soluble protein abundance of 1.056 ± 0.0052.
With AFG3L2 (UniProt Q9Y4W6) the NP40-soluble protein abundance was 0.977 ± 0.022.
UniProt Q9H832|Q9H832-2 was tested, and the NP40-soluble protein abundance was 0.927 ± 0.013.
UniProt Q9Y2A7|Q9Y2A7-2 showed an NP40-soluble protein abundance of 0.991 ± 0.034.
Target SMARCD1 (UniProt Q96GM5) has an NP40-soluble protein abundance of 1.18 ± 0.17.
